For orientation: AC50 means the concentration giving half of the maximal activity seen.

Results filed as inconclusive are left out. Calls of active or inactive are those of the source. Rule for the calls: active = hit-call score of the fitted dose curve at least 0.9, where 1 is the maximum; inconclusive = response in the unintended direction; inactive = score below 0.9.

40 molecules from PubChem BioAssay (EPA / NIEHS) can be followed below.

A short description of this assay: Tanguay_ZF_120hpf_JAW_legacy: (Legacy) Oregon State University Tanguay Lab 120 Hour Post-fertilization zebrafish Assay for Jaw Malformation (AID 2283638).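 For AC50: active means more embryos with jaw malformation than DMSO controls.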 The procedure:
Tanguay_ZF_120hpf_legacy is a whole embryo, multiplexed endpoint assay using zebrafish larvae exposed for 120 hours post fertilization on a 96-well plate.Tanguay_ZF_120hpf_JAW_legacy is one of one assay component(s) measured or calculated from the Tanguay_ZF_120hpf_legacy assay. It is designed to make measurements of zebrafish development as detected with brightfield microscopy of developing zebrafish embryos.Data from the assay component Tanguay_ZF_120hpf_JAW_legacy was analyzed into 1 assay endpoints. This assay endpoint, Tanguay_ZF_120hpf_JAW_legacy, was analyzed in the positive analysis fitting direction relative to DMSO as the negative control and baseline of activity. Using a type of morphology reporter, gain-of-signal activity can be used to understand changes in developmentals as they relate to the whole embryo. To generalize the intended target to other relatable targets, this assay endpoint is annotated to the zebrafish development intended target family, where the subfamily is embryonic jaw development.
Zebrafish husbandry: Tropical 5D wild-type adult zebrafish were housed in at an approximate density of 1000 per 100 gallon tank at the Sinnhuber Aquatic Research Laboratory, Oregon State University, Corvallis, OR. Each tank was kept at standard laboratory conditions of 28C on a 14-h light/10-h dark photoperiod in fish water consisting of reverse osmosis water supplemented with a commercially available salt (Instant Ocean). Spawning funnels were placed into the tanks the night prior, and embryos were collected and staged. To increase bioavailability, the chorion was enzymatically removed using pronase (63.6mg/ml, >/= 3.5U/mg, Sigma-Aldrich: P5147) at 4 hours post fertilization (hpf) using a custom automated dechorionator.Chemical exposures: Six hpf dechorionated embryos were placed 1 embryo per well in a 96-well plate prefilled with 90 ul of EM using automated embryo placement systems (AEPS). Ten microliters of each row of dilution plate 2 was added to 2 exposure plates. The final DMSO concentration used was 0.64% (vol/vol). Thirty-two embryos were also exposed to 5uM trimethyltin chloride (positive control). Plates were sealed to prevent evaporation and foil covered to reduce light exposure and kept in a 28C incubator. Embryos were statically exposed until 120 hpf. At 24 hpf, embryos were assessed for photomotor response using a custom photomotor response analysis tool (PRAT) and for developmental toxicity endpoints (MO24: mortality at 24 hpf, DP: developmental progression, SM: spontaneous movement, and NC: notochord distortion). At 120 hpf, locomotor activity was measured using Viewpoint Zebralab and assessed for 18 endpoints. Zebrafish acquisition and analysis program (ZAAP), a custom program designed to inventory, acquire, and manage zebrafish data, was used to collect developmental endpoints as either present or absent (i.e., binary responses were recorded). If mortality occurred for an embryo (at either 24 or 120 hpf), the non-mortality endpoints were not measured.
For the molecule `CCCCCCCCCC`, the outcome was inactive. Same read-out and setting: as for `CC(C)CCCCCCOC(=O)C1CCCCC1C(=O)OCCCCCCC(C)C` (stereo not given), the entry is “inactive”. Still for that read-out and setting: for `C[C@@H](Oc1ccc(CNC(=O)c2cccnc2Oc2ccc3c(c2)OCO3)c(F)c1)C(=O)O` the value was “inactive”. In the case of `CCCCCCCC1CCC(=O)O1` (stereo not given), the AC50 was 40.3 µM (active). Take `CCCCC(CC)C(=O)OCCOCCOCCOC(=O)C(CC)CCCC` (stereo not given): the result was inactive.

For the molecule `OC[C@H]1O[C@@](CO)(O[C@H]2O[C@H](CO)[C@@H](O)[C@H](O)[C@H]2O)[C@@H](O)[C@@H]1O`, the molecule was classed as inactive. Still for that read-out and setting: for `OCCOCCOCCO` the value was “inactive”. With `NC(=O)N(O)[C@@H]1COc2cc(OCc3ccccc3)ccc21`, the result was inactive. Turning to `CCCCCCCCCCCCCCO`, the outcome was inactive.

Take `CCOc1ccc2[nH]cc(C(=O)NCc3ccccc3)c(=O)c2n1`: the outcome was inactive. Regarding `O=C(O)c1cccc(C[C@@H]2COc3ccc(OCc4nc5cc(F)ccc5s4)cc3[C@@H]2O)c1`, the AC50 is 9.13 µM (active). Regarding `OC(CCl)CCl`, the molecule was classed as inactive. Same read-out and setting: for `CCCc1ccccc1` the value was “inactive”; for `CCn1nc(C)c2c1C(=O)NCC(c1ccc(O)cc1)=N2`, “inactive”. Still for that read-out and setting: as for `Nc1ccn([C@@H]2O[C@H](CO)[C@@H](O)[C@@H]2O)c(=O)n1`, the entry is “inactive”; as for `c1ccc2ncccc2c1`, “inactive”; as for `Cc1nc(-c2ccccn2)ncc1C(=O)Nn1cc(C)c2cc(F)ccc21`, “inactive”. Still for that read-out and setting: for `O=S1(=O)CCCO1` the value was “inactive”; for `CCCCCCCCN(C)C`, “inactive”; for `CNC(C)=O`, “inactive”. Take `C[C@]12C=CC(=O)C=C1CC[C@H]1[C@@H]3C[C@@H](O)[C@](O)(C(=O)CO)[C@@]3(C)C[C@H](O)[C@@]12F`: the call was inactive. `O=c1[nH]cnc2c1ncn2[C@H]1CC[C@@H](CO)O1`: the molecule was classed as inactive. For the molecule `CCN(CC)C(=S)SSC(=S)N(CC)CC`, the half-maximal activity concentration (AC50) was 1.24 µM (active). For `CC(C)CC(C)O` (stereo not given), the result was inactive. For `C=CCc1cc(S(=O)(=O)c2ccc(O)c(CC=C)c2)ccc1O`, the molecule was called inactive. The same measure, in the same setting: for `CCCC(CCC)C(=O)O` the value was “inactive”; for `Cn1cc[nH]c1=S`, “inactive”. On to `CC1(C)C(=O)N(Cl)C(=O)N1Cl`, for which the molecule was classed as inactive. Regarding `OCCNCCO`, the outcome was inactive.

For `COc1cc(C(C)C)c2c(c1)S(=O)(=O)N(COc1cc(=O)n3cccc(OCCN4CCCCC4)c3n1)C2=O`, the outcome was inactive. Take `CCc1cccc(CC)c1N`: the molecule was classed as inactive.

For the molecule `O=C(O)c1ccc2c(c1)nc(C(=O)NC1CCN(C3CC3)CC1)n2Cc1cc(-c2ccc(Cl)s2)on1`, the molecule was called inactive. The same measure, in the same setting: as for `CCCCCCCC/C=C\CCCCCCCC(=O)OC[C@@H](O)[C@H]1OC[C@H](O)[C@H]1O`, the entry is “inactive”.

For `C=CN1CCCC1=O`, the result was inactive.

For `COc1cc2c(c(OC)c1OC)-c1ccc(OC)c(=O)cc1[C@@H](NC(C)=O)CC2`, the call was inactive. On the same count and under the same terms, as for `CCc1ccc(O)c(C(C)(C)C)c1`, the entry is “inactive”. Regarding `O=C(O)[C@H](O)[C@@H](O)C(=O)O`, the molecule was called inactive.

On to `Cn1c(=O)c2[nH]cnc2n(C)c1=O`, for which the molecule was classed as inactive. In the case of `CCCOc1ccc(S(=O)(=O)N2CCN(CC)CC2)cc1-c1nc2c(CC)n(Cc3ccccn3)nc2c(=O)[nH]1`, the result was inactive. Same read-out and setting: as for `NC(=O)NN=Cc1ccc([N+](=O)[O-])o1`, the entry is “inactive”.
